According to ChEMBL document CHEMBL4513142, “CO-ADD screening of Indiana University - Purdue University Indianapolis (USA) compounds”:
Values joined by “and” are separate entries in the source; they are usually repeats but may differ in a detail not shown here. Equal entries are not always repeated. Potency and affinity values are given separately.

Key:
Klebsiella pneumoniae = conditions: Concentration 32 ug.mL-1, ASSAY_TEST Inhibition of Bacterial Growth, detection method Absorption (OD600), MEDIA CAMHB, plate type 384well, NBS, CORNING #3640, time 18 hr
Candida albicans = conditions: 32 ug/mL
Cryptococcus neoformans = conditions: Concentration 32 ug.mL-1, ASSAY_TEST Inhibition of Fungal Growth, detection method Resazurin, Absorption (OD600-OD570), plate type 384well, NBS, CORNING #3640

Row | SMILES | Inhibition (Klebsiella pneumoniae; 32 ug/mL) | Inhibition (Candida albicans) | Inhibition (Cryptococcus neoformans; 32 ug/mL) | Inhibition (Klebsiella pneumoniae) [%] | Inhibition (Cryptococcus neoformans) [%]
1 | O=C(NC(Cc1ccc(Cl)nc1)C(=O)O)c1ccccc1 (stereo not drawn) | 9.49% and 7.67% | 3.67% and 3.1% | -7.31% and -8.02% | – | –
2 | CCCNC(=O)C(Cc1ccc(F)cc1)NC(=O)c1ccccc1 (stereo not drawn) | – | 2.54% | – | 12.41 | -4.63
3 | CCCNC(=O)C(Cc1ccccc1)NC(=O)Cc1ccccc1 (stereo not drawn) | – | 5.66% | – | 14.33 | -5.77
4 | O=C(N[C@@H](Cc1ccccc1)C(=O)O)C1CCCCC1 | 1.14% and 5.62% | – | -13.27% and -11.08% | – | –
5 | NC(Cc1ccccc1I)C(=O)O.O=C(O)C(F)(F)F (stereo not drawn) | 3.96% and 4.88% | 4.55% and 4.79% | -7.57% and -7.31% | – | –
6 | O=C(NC(CCCc1ccccc1)C(=O)O)c1cccc2ccccc12 (stereo not drawn) | 4.24% and 7.53% | 4.21% and 5.17% | -11.3% and -10.65% | – | –
7 | NC(=O)[C@H](Cc1ccccc1)NC(=O)c1c(F)c(F)c(F)c(F)c1F | 8.47% and 11.14% | 3.95% and 8.52% | -9.93% and -7.63% | – | –
8 | [C-]#[N+]c1ccc(C(=O)NC(Cc2ccc(F)cc2)C(=O)NCCC)cc1 (stereo not drawn) | – | 5.24% | – | 14.12 | -1.72
